{
  "source": "PubChem BioAssay AID1628",
  "about": "(Sanford-Burnham Center for Chemical Genomics, 2009)",
  "note": "Out of some 190,000 compounds screened, about 930 (0.49%) were called active.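 Rule for the calls: active = z-score of insulin promoter reporter brightness in nuclei below -3 at 5 µM, with at least 500 cells counted; inconclusive = wells with under 500 cells, flagged as toxic or sparse; inactive = the rest.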 The list shows a part of the results. Potency and affinity values are given separately.",
  "data": [
    {"test": "decrease of insulin promoter-GFP reporter – imaging, high-content screening, mouse beta cells (AID 1628)", "settings": "MIN6 insulin promoter GFP reporter, at 5 µM, hits give low values", "values": [
      {"compound": "O=C(O)c1ccn(COc2ccc(Br)cc2)n1", "z-score": "4.62 (inactive)"},
      {"compound": "COC(CNC(=O)c1ccc(Cn2c(=S)[nH]c3cc4c(cc3c2=O)OCO4)cc1)OC", "z-score": "3.48 (inactive)"},
      {"compound": "CC1=C/C(=C\\C=C(C#N)C#N)N(C)c2ccccc21", "z-score": "4.05 (inactive)"},
      {"compound": "CN(C)C=Nc1ccc2nn(-c3ccccc3)nc2c1", "z-score": "3.14 (inactive)"},
      {"compound": "Cc1ccc(CN2CCN(/N=C/C=C/c3ccccc3[N+](=O)[O-])CC2)cc1", "z-score": "-4.13 (active)"},
      {"compound": "Cc1ccccc1OCC(=O)OC1CCN(C)CC1", "z-score": "8.59 (inactive)"},
      {"compound": "N#C/C(=C\\C1=C(N2CCOCC2)C(=C\\c2ccc(Cl)cc2)/CC1)C(=O)Nc1ccccc1F", "z-score": "3.27 (inactive)"},
      {"compound": "CCOC(=O)C1=C(N2CCCCC2)c2cc3c(n2C1=O)CCCC3", "z-score": "-3.42 (active)"},
      {"compound": "Cc1cc(/C=C2/C(=O)N(C)C(=S)N2C)ccc1N1CCCC1", "z-score": "15.4 (inactive)"},
      {"compound": "CCCCn1c(SCC(=O)O)nc2ccccc21", "z-score": "3.5 (inactive)"},
      {"compound": "COc1ccc(/C=C2\\CC/C(=C\\c3ccc(OC)cc3OC)C2=O)c(OC)c1", "z-score": "5.49 (inactive)"},
      {"compound": "CN1CCN(c2ccccc2NC(=O)c2ccc(N3CCCC3)c([N+](=O)[O-])c2)CC1", "z-score": "-3.01 (active)"},
      {"compound": "CCn1c(SCC(=O)c2c[nH]c3ccccc23)nc2cc(S(=O)(=O)N3CCOCC3)ccc21", "z-score": "3.09 (inactive)"},
      {"compound": "CCC(C)N1C(=O)/C(=C/c2c(NCCCOC(C)C)nc3c(C)cccn3c2=O)SC1=S", "note": "(stereo unspecified)", "z-score": "13.1 (inactive)"},
      {"compound": "CC1(C)CC(=O)c2sc(NS(=O)(=O)Cc3ccccc3)nc2C1", "z-score": "1.07 (inactive)"},
      {"compound": "Cc1cc(Cl)cc(C)c1OCCCCn1ccnc1", "z-score": "-4.53 (active)"},
      {"compound": "O=C1/C(=N\\S(=O)(=O)c2cccs2)C([n+]2cccc(Cc3ccccc3)c2)=C([O-])c2ccccc21", "z-score": "6.82 (inactive)"},
      {"compound": "Nc1c(C(=O)Nc2nc3ccccc3s2)sc2nc(-c3cccs3)ccc12", "z-score": "5.64 (inactive)"},
      {"compound": "CCCCN1C(=O)C2(NNc3ccccc3O2)c2ccccc21", "note": "(stereo unspecified)", "z-score": "4.38 (inactive)"},
      {"compound": "Cc1ccc(Cn2c(=N)n(CC(O)c3ccco3)c3ccccc32)cc1", "note": "(stereo unspecified)", "z-score": "-11.4 (active)"},
      {"compound": "Cc1ccc(-n2nnnc2SC(C)C(=O)NCC(=O)Nc2ccc(F)c(F)c2F)c(C)c1", "note": "(stereo unspecified)", "z-score": "-4.63 (active)"},
      {"compound": "CCCC(=O)c1c(C)c2ccccc2n1C", "z-score": "3.01 (inactive)"},
      {"compound": "CN(C)S(=O)(=O)c1cc(C(=O)NCC2CCCO2)c(Cl)cc1Cl", "note": "(stereo unspecified)", "z-score": "-4.71 (active)"},
      {"compound": "CC1Cc2ccccc2N1S(=O)(=O)c1cccs1", "note": "(stereo unspecified)", "z-score": "-6.66 (active)"},
      {"compound": "Cc1ccc(C)c(N=Nc2ccc(O)c3ncccc23)c1", "z-score": "-4.77 (active)"},
      {"compound": "O=C(CCn1cccc1)Nc1ccc(OC(F)(F)F)cc1", "z-score": "2.14 (inactive)"},
      {"compound": "COc1cccc(NC(=O)Cn2c(-c3cncs3)nc3ccccc32)c1", "z-score": "5.27 (inactive)"},
      {"compound": "O=C(NC(Nc1nc2ccc([N+](=O)[O-])cc2s1)(C(F)(F)F)C(F)(F)F)c1cccnc1", "z-score": "-3.96 (active)"},
      {"compound": "NC(=O)CC[C@@H]1NC(=O)[C@@H]2CCCN2C(=O)c2cc([N+](=O)[O-])cc(I)c2NCCCC[C@@H](C(=O)NC(CC(=O)O)C(N)=O)NC1=O", "note": "(stereo partly specified)", "z-score": "-4.71 (active)"},
      {"compound": "O=C(CSCC(=O)N1CCCc2ccccc21)Nc1nc(-c2ccccc2)cs1", "z-score": "-4.03 (active)"},
      {"compound": "O=c1[nH]c2ccccc2nc1/C=C/c1ccc(F)cc1", "z-score": "5.99 (inactive)"},
      {"compound": "Cc1csc(SCC(=O)Nc2cccc3nsnc23)n1", "z-score": "-3.34 (active)"},
      {"compound": "Cc1ccc(-c2csc(=Nc3cccnc3)n2CCCn2ccnc2)cc1C", "z-score": "-3.01 (active)"},
      {"compound": "COc1ccc2nc3ccccc3nc2c1", "z-score": "-1.09 (inactive)"},
      {"compound": "O=C(Nc1ccccc1)Nc1ccc(-n2ccc(C(F)(F)F)n2)cc1", "z-score": "-3.4 (active)"},
      {"compound": "COc1ccc(NC(=S)N(CCCN2CCOCC2)C(C)c2cc3cccc(OC)c3o2)cc1", "note": "(stereo unspecified)", "z-score": "2.54 (inactive)"},
      {"compound": "C#CCn1c(=NC(=O)c2sc3ccccc3c2Cl)sc2cc(S(N)(=O)=O)ccc21", "z-score": "-3.78 (active)"},
      {"compound": "CCOc1ccc(NC2=NCC(=O)N2Cc2cccs2)cc1", "z-score": "4.8 (inactive)"},
      {"compound": "CC(C)OC(=O)CN1C(=O)S/C(=C/c2ccc(N3CCCCC3)o2)C1=O", "z-score": "6.58 (inactive)"},
      {"compound": "NC(=O)c1ccc(NC(=O)COC(=O)c2c3c(nc4ccccc24)/C(=C\\c2cccs2)CCC3)cc1", "z-score": "-3.07 (active)"},
      {"compound": "COc1ccc(CN2C(=O)/C(=C/c3ccc(-c4ccc(Cl)c(C(=O)O)c4)o3)SC2=S)cc1", "z-score": "5.56 (inactive)"},
      {"compound": "O=C(NCc1cn2ccccc2n1)c1ccco1", "z-score": "3.67 (inactive)"},
      {"compound": "CN1CCN(Cc2nc(N)nc(Nc3ccc4c(c3)OCCO4)n2)CC1", "z-score": "4.73 (inactive)"},
      {"compound": "O=C(Nc1nnc(-c2ccc(Cl)s2)o1)C1CC1", "z-score": "2.8 (inactive)"},
      {"compound": "CCC(=O)N1c2ccccc2C(N(C(C)=O)c2ccccc2)CC1C", "note": "(stereo unspecified)", "z-score": "0.92 (inactive)"},
      {"compound": "Cc1ccc(NC2=NCC(=O)N2C2CCCC2)c(C)c1", "z-score": "0.57 (inactive)"},
      {"compound": "FC(F)C(F)(F)C1=CC(c2ccccc2)=NCCN1", "z-score": "-3.16 (active)"},
      {"compound": "COc1cccc(-n2nc(C#N)c(Cl)cc2=O)c1", "z-score": "-3.8 (active)"},
      {"compound": "CCN(CC)c1ccc2cc(/C(N)=N/NC(=O)c3cccs3)c(=O)oc2c1", "z-score": "7.11 (inactive)"},
      {"compound": "C[n+]1cc(C(=O)N2CCCCC2)ccc1/C=C/c1c[nH]c2ccccc12", "z-score": "3.95 (inactive)"},
      {"compound": "CC(C)C[C@@H]1NC(=O)[C@H](C(C)C)NC(=O)c2cc([N+](=O)[O-])cc(I)c2NCC[C@@H](C(N)=O)NC1=O", "z-score": "-5.69 (active)"},
      {"compound": "O=c1[nH]c2ccccc2c(O)c1O", "z-score": "-0.06 (inactive)"},
      {"compound": "Cc1cccc(OCC(=O)NNC(=O)Nc2cccc(Cl)c2)c1C", "z-score": "-5.42 (active)"},
      {"compound": "COC(=O)c1ccc(N2C(=O)CC(Sc3n[nH]c(C)n3)C2=O)cc1", "note": "(stereo unspecified)", "z-score": "1.02 (inactive)"},
      {"compound": "O=C(Nc1ccc(Cl)cn1)c1ccc([N+](=O)[O-])o1", "z-score": "-3.08 (active)"},
      {"compound": "CC(=Nc1ccc(C)cc1C)c1sc2ccccc2c1O", "z-score": "3.96 (inactive)"},
      {"compound": "CCCN1C(=O)/C(=C/c2c(NCCCOCC)nc3c(C)cccn3c2=O)SC1=S", "z-score": "5.71 (inactive)"},
      {"compound": "Oc1ccc2ccccc2c1N=Nc1ccccn1", "z-score": "-8.6 (active)"},
      {"compound": "COc1cccc(-c2cc3nc4c(c(N5CCC6(CC5)OCCO6)n3n2)CCC4)c1", "z-score": "-3.88 (active)"},
      {"compound": "CCCc1n[nH]c2c1C(=O)C(C(=O)OC)C(C)(C)C2", "note": "(stereo unspecified)", "z-score": "3.65 (inactive)"},
      {"compound": "O=C(OCN1C(=O)c2ccccc2C1=O)c1ccco1", "z-score": "-1.25 (inactive)"}
    ]}
  ]
}
